Many of the other results were omitted from the sample, so hits are more common in it than they were.
GIRK2 act – GIRK2 channel activators by thallium flux; 34,000 tested, under 10 active; P48051; activation (% efficacy), % for hits at 37.5 µM; HEK293 GIRK2/NPY4 cells, thallium flux fluorescence; AID 1259324;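 active means primary screen hit, no activity in plain HEK293 cells, and in GIRK2-only cells above 5% efficacy rising with concentration; inactive means the rest, including fluorescent compounds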;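 further: efficacy is normalized control-subtracted fluorescence 15 s after thallium addition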
Target sequence (P48051 whole entry, looked up): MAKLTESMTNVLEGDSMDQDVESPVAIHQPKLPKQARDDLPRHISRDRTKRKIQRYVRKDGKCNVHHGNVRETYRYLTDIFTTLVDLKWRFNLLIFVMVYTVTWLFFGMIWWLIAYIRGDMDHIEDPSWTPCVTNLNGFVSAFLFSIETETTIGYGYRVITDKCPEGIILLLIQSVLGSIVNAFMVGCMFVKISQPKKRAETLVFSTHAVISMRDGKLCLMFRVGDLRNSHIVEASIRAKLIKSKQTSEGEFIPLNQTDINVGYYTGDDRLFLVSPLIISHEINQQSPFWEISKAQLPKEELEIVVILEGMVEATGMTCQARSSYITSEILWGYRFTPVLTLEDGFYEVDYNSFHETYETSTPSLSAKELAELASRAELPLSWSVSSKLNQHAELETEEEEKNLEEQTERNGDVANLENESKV
AMPAR-TARP mod – GluA2-stargazin AMPA receptor complex modulation. 40,000 compounds, 3.5% hits. AID 1259245. O88602+P19491. HEK293 GluA2+stargazin, membrane potential dye (FDSS), glutamate EC50; hits were called plate by plate, in both directions. calls only at 30 µM;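 active means any of four per-well response measures lying three or more SD from its plate-wide compound average, in either direction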
* marks the source's active call; other numbers are inactive results; i = inactive; · = no result shown; + = active, no number; ! = a repeat was not active.

SMILES	GIRK2 act	AMPAR-TARP mod
O=C(NCCOc1ccc2nnc(-c3cccc(F)c3)n2n1)Nc1ccc(F)c(Cl)c1	i	i
CCc1cnc2c(c1SCC(=O)N1CCN(c3ccccc3)CC1)c(=O)n(C)c(=O)n2C	i	i
CCOC(=O)c1c(NC(=O)COc2cccc3c2CCN(Cc2ccc(Br)cc2)C3=O)sc2c1CCC2	·	+
COC(=O)Cn1c(=O)c2c(nc3n2CC(C)CN3c2ccc(OC)cc2OC)n(C)c1=O (stereo unspecified)	·	i
O=C(Cn1c(-c2cnccn2)nc2ccccc21)Nc1ccc(F)c(Cl)c1	i	+
COc1ccccc1CNC(=O)Cc1cc(-c2ccccc2)on1	i	·
CC(C(=O)Nc1nc2ccc(S(C)(=O)=O)cc2s1)N1C(=O)c2ccccc2S1(=O)=O (stereo unspecified)	·	i
O=C(CSc1ncc(S(=O)(=O)c2ccc(Br)cc2)c(=O)[nH]1)Nc1ccccc1F	·	+
CC(C)(C)NC(=O)N1CCN(c2cc(N3CCOCC3)ncn2)CC1	i	+
Cc1ccc(Cl)cc1S(=O)(=O)NCC(c1cccn1C)N(C)C (stereo unspecified)	i	i
Cn1c(=O)c2c(SCC(=O)NCCc3ccccc3)ccnc2n(C)c1=O	i	i
CCOC(=O)c1sc(NC(=O)C2CCCN2S(C)(=O)=O)c(C(=O)OCC)c1C (stereo unspecified)	i	i
COc1ccc(C(=O)Oc2c(S(=O)(=O)c3ccc(C)cc3)c(C)nn2C(C)(C)C)cc1OC	·	+
COCCN1CCC(CNC(=O)C(=O)NCc2cccs2)CC1	i	+
Cc1c(NC(=S)NC(=O)c2ccccc2Cl)c(=O)n(-c2ccccc2)n1C	i	i
Cc1ccnc(Nc2ccc(NCCNC(=O)Nc3ccc(F)c(Cl)c3)nn2)c1	i	·
O=C(Nc1nc2ccc([N+](=O)[O-])cc2s1)c1ccc(S(=O)(=O)N2CCCCC2)cc1	·	i
O=C(Nc1cccc(C(F)(F)F)c1)C1CCCN(C(=O)Nc2cccs2)C1 (stereo unspecified)	i	+
CCOc1ccc(C(C)C)cc1S(=O)(=O)NCCOc1ccc(-c2ccccc2)nn1	i	+
Cc1cc(N2CCN(Cc3ccccc3)CC2)nc(-n2cc([N+](=O)[O-])cn2)n1	i	+
COc1ccc(C(=O)N2C(=S)C(c3ccc(C)cc3)=NC2(C)C)cc1OC	i	i
COc1ccc(C(CNC(=O)C(=O)Nc2ccccc2[N+](=O)[O-])N2CCOCC2)cc1 (stereo unspecified)	i	·
CNC(=O)Cc1csc(NC(=O)c2csc(Nc3ccccc3)n2)n1	i	·
Cc1cc(SCC(=O)N2CCCC2)nc(SCC(=O)N2CCCC2)n1	i	i
COc1ccc(S(=O)(=O)N(Cc2cccn2C)C2CC2)cc1Cl	i	·
SMILES	GIRK2 act	AMPAR-TARP mod
CCc1ccc(NC(=O)C(=O)NCC(O)C2CCCCC2)cc1 (stereo unspecified)	i	·
O=C(COc1ccccc1)Nc1ccc2c(c1)CCCN2S(=O)(=O)c1ccccc1	·	i
CSc1ncccc1C(=O)N1CCC(CNC(=O)c2ccccc2F)CC1	i	+
O=C(Nc1cccnc1)c1ccc(S(=O)(=O)NC2CCCC2)cc1	i	i
O=C(Nc1ccc2c(c1)N(C(=O)C1CCCC1)CC2)c1ccc(C(F)(F)F)cc1	·	i
CCOC(=O)N1CCN(C(=O)CSc2ccc(NC(=O)C3CC3)nn2)CC1	i	i
COc1ccc(-n2nnc3c(N4CCN(C(=O)c5cccc6ccccc56)CC4)ncnc32)cc1	·	+
O=C(Nc1ccc(F)c(Cl)c1)c1cc(C2CC2)n(C2CCS(=O)(=O)C2)n1 (stereo unspecified)	i	+
COc1cc(C)c(S(=O)(=O)NCCOc2ccc(-c3ccc(F)cc3)nn2)cc1C	i	+
O=C(NCC(O)(c1ccccc1)C(F)(F)F)c1cccc(C(F)(F)F)c1 (stereo unspecified)	i	+
O=C(NCCOc1ccc(F)cc1)c1ccccc1Cl	i	i
COc1ccc(C)c2sc(N(CCN3CCOCC3)C(=O)c3ccc(Cl)cc3)nc12	·	i
O=C(Nc1nnc(-c2ccc(Br)s2)o1)c1cccc(F)c1	·	i
CCOC(=O)C1=C(C)NC(=S)NC1c1ccc(OC)c(OC)c1 (stereo unspecified)	·	i
COc1ccc(-c2cn(CC(=O)Nc3c(C)cccc3C)nc2N2CCOCC2)cc1	i	·
CCn1nc(C(=O)Nc2sc3c(c2C(=O)OC)CCC(C)C3)cc1C (stereo unspecified)	i	·
COc1ccccc1CNC(=O)CCc1csc(NC(=O)c2cccs2)n1	i	i
Cc1cc(N2CCCC2)nc(N2CCN(C(=O)c3ccccc3)CC2)n1	·	+
CCOc1cccc2sc(N(Cc3ccco3)C(=O)Cc3ccc(F)cc3)nc12	·	i
COC(=O)c1ccccc1NC(=O)CC1Nc2cccc3cccc(c23)NC1=O (stereo unspecified)	·	i
Cc1cc(C)cc(-n2nnc3c(=O)n(CC(=O)N4CCC(Cc5ccccc5)CC4)cnc32)c1	·	i
COCCn1c(=O)c2c(nc(-n3nc(C)cc3C)n2C)n(C)c1=O	·	+
Cc1ccc(-c2ccc(N3CCN(C(=O)Cc4cccs4)CC3)nn2)cc1	i	i

Bioassay records: PubChem BioAssay, several laboratories
